Test results taken from the supplement of paper PMC3334620.
In all, about 33,000 sequences were measured (“E-score (-0.5 to 0.5)”: median about -0.012, highest 2% from about 0.29 on). The sample holds the highest values, similar sequences and a random draw of the others, so the mix is not that of the screen.

These sequences were tested against T1, Ybr033w (UniProt P38073) (assay: PBM E-score (8-mer binding enrichment) (E-score (-0.5 to 0.5)); higher = stronger / more preferred TF binding). Conditions: protein concentration: 200 nM; construct: GST-full length.
T1 sequence: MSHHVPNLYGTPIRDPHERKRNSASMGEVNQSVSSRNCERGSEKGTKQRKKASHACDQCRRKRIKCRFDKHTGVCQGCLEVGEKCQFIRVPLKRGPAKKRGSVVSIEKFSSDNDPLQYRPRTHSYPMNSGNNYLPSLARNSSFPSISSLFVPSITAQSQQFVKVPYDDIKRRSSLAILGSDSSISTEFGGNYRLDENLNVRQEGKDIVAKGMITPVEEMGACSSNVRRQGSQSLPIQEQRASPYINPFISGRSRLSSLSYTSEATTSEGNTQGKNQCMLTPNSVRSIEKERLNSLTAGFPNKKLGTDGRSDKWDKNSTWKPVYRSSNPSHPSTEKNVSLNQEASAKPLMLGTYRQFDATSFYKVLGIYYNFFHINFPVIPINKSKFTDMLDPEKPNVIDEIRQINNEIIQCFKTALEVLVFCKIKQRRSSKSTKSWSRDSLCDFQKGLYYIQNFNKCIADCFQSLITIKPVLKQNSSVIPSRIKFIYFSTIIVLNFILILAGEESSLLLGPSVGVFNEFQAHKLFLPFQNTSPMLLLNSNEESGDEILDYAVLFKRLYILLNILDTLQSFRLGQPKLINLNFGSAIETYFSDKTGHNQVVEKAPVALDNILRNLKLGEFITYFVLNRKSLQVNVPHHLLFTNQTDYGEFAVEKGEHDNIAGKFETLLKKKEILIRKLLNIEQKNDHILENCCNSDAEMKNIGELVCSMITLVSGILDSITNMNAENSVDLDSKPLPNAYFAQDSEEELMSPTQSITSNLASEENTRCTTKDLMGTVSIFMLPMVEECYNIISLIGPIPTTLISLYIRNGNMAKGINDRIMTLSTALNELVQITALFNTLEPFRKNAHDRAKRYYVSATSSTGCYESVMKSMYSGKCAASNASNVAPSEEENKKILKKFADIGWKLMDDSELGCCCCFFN
Method: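 Universal 'all 10-mer' protein binding microarrays (Agilent AMADID 015681) probed with GST-tagged S. cerevisiae TFs (full-length or DBD) made by in vitro transcription/translation (PURExpress), about 100-200 nM. Bound TF was detected with fluorescent anti-GST. Each ungapped 8-mer (which stands for itself and its reverse complement) is scored by the PBM enrichment score (E-score), a modified Wilcoxon-Mann-Whitney statistic from -0.5 to +0.5, computed with the Universal PBM Analysis Suite. Scale: above 0.35 generally sequence-specific binding.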

Sequence	PBM E-score
ATAATTTA	0.338
AATCTTCC	0.411
CCCTGCCC	-0.376
GCACACCA	-0.145
CGGGATTA	0.312
GCAAGCGC	-0.00847
ACTAGATA	0.304
CTTCCGGA	0.274
AATGCATT	0.31
AAGAGTAT	0.00192
CATCTATA	0.188
TCCATACA	0.0807
CTATTTGA	0.227
AATTCTCA	0.204
AATCGGGG	-0.125
CAACGTTG	0.156
ATATATTC	0.326
CTGATAAG	0.126
GTCCTTGA	-0.0584
ATTAACTC	0.291
TATCCAGA	0.158
GCATACTA	0.0596
GGGAATCA	0.0407
CTGGCCGC	-0.0871
AATATTGC	0.223

Sequence	PBM E-score
ACTATTTG	0.248
AATTGTTG	0.114
GCGCGATA	0.181
AGGATTAC	0.106
AAATTTAG	0.278
AAATAATA	0.344
ATTAACCC	0.237
GGCTCCAC	-0.267
TTAAATAA	0.264
CTCTTCGA	0.0693
ATTACTGA	0.169
AGAAATTA	0.352
AACGCGAT	0.0217
AGCACAGC	0.0732
CAGGCTGA	-0.237
ATTTTCTC	0.201
CATTAATG	0.23
ATATTAAA	0.355
AAGTTTAG	0.128
CTCTATTA	0.152
ACTAACCA	0.11
CTCCGTTC	-0.0235
TGCTACAA	0.161
AGGAAGAA	0.36
AAGCAAGG	-0.0139

Sequence	PBM E-score
AAATATGC	0.237
ATGTATTG	0.266
GTGTTAGA	0.0758
AAGAGGGG	-0.226
TTAAAGAA	0.117
AATAACCC	0.203
GTATAAAC	0.158
ATATATTG	0.14
CAAAAATA	0.316
AAAGCTTG	0.147
ATAAACAG	0.0706
AAAATACT	0.301
CAACCTTA	0.14
ATTATAAG	0.237
AATATATT	0.411
CCTAAATA	0.118
CGCTCCTA	-0.101
GTCTGAGA	-0.163
GATCTAGA	0.0239
ATGGTCTC	-0.0831
AATTAAGA	0.171
AGCACTTC	0.0586
ACTTCATG	-0.118
AACTCTGG	-0.0682
AAGTTTAC	0.154

Sequence	PBM E-score
ATCAATAG	0.178
CGGGGTAG	-0.177
CTAATTCC	0.0934
AATTTCTC	0.299
ACCGTGAC	-0.159
AAATATAT	0.339
AGCCTCTA	-0.114
AGAAGAAC	0.171
CTGGAAGA	0.189
GAATAACC	0.113
GGCCATTA	0.0667
ATTAATAC	0.306
CGATATTA	0.336
CGGGTGCC	-0.151
CCCCACAA	-0.229
ACGGATTA	0.233
CTATTAAC	0.268
AATCAATT	0.247
CGACTGCA	-0.126
CCATTTGC	0.0186
AACATTTC	0.272
AAATTTGG	0.0261
TTACCTAA	0.156
AATATACT	0.279
CATTAATC	0.252

Sequence	PBM E-score
ACCTACCG	-0.0859
ACCTAGCA	0.0895
CCACGAGG	-0.0481
CATTATCA	0.138
AAGGGCAG	-0.151
GACCTATC	-0.0417
GGGGAACA	0.00453
ATATAAAC	0.142
TAAACTTA	0.166
ATCCCAAC	0.079
AAAATTAA	0.308
AAATTTCG	0.139
GTCTAATA	0.0847
ACTTGGAG	-0.0202
AGCGCTTC	0.016
AATAAATT	0.314
ACATAATC	0.205
GGAATAAC	0.453
CAGTGAAA	0.126
ATTTTACC	0.362
CAATTATA	0.28
AGGGAAAA	0.296
AGGTCAGC	0.0524
GAAATACA	0.14
AATTAGCG	0.161

Sequence	PBM E-score
ATTATTTC	0.332
CTGCGGTC	-0.262
AGATTCTG	-0.0373
CCACAGGC	-0.336
AGGATGAA	0.187
CATAACGG	0.0155
ATAAATTG	0.365
AAATAAAG	0.281
TAAAATGA	0.217
ATAACAAA	0.29
CTTAACTC	0.0941
CATACCCG	-0.165
CGATCTAC	-0.0159
AGTAACTG	0.0214
CTATCTGC	-0.0829
GACTTATA	0.293
AGTTATTA	0.173
AAATTTAT	0.228
AAGTTAAT	0.315
CAAACTTA	0.191
CTCCAGAA	-0.0883
TTCAAGAA	0.296
GAAATAAA	0.247
AGAAAAAT	0.269
AATCTTCA	0.318

Sequence	PBM E-score
CTGGGAAA	0.135
CGGGGAAA	0.212
ATATATCC	0.372
GACTTTAC	0.03
AATGCGAG	0.291
AGAAATAT	0.299
ACCATCGG	-0.118
GTATTAAC	0.0593
ACAAGTTA	0.185
AAATTAAT	0.314
CAATGAAG	0.0396
CGATTAAA	0.174
AATTGACC	0.0241
CATTCTGG	-0.15
AGATTAAA	0.295
ACTATTGA	0.243
GTGGCTAA	0.0232
GTGCCACA	-0.302
AGTTGTAT	0.0541
CTATTGAG	-0.0501
AAAATTCG	0.279
AGAGACTA	-0.0151
AGTTGCTC	-0.15
ATTCGCCG	0.0215
CAAGTCTC	-0.0267
